# Source: PubChem BioAssay (NCATS)
# Inconclusive results are not listed. A call without a number means that no potency is given here. Calls of active or inactive are those of the source. Unless noted, calls come from the whole dose curve; as a rule, active = well fitted curve in the direction sought with a large enough effect; inconclusive = small, poorly fitted or top-dose-only effect, or another doubt; inactive = no such curve, though single readings can be large; an effect the other way counts as inactive or inconclusive.
# What was measured:
# [1] = target: Cytochrome P450 3A4 (Homo sapiens) (UniProt P08684); assay: qHTS Assay for Inhibitors and Substrates of Cytochrome P450 3A4 (AID 884); note: nearly all actives have a fitted effect of over 50% in size; note: potency is the fitted concentration of half-maximal effect
# Outline: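 20 nM human CYP3A4 with 25 uM Luciferin-PPXE (at KM) in 200 mM KPO4, preincubated 10 min with compound; NADPH regeneration started a 60 min RT reaction. Luciferin detected by luminescence, normalized to 57 uM ketoconazole as full inhibition.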
# [2] = Confirmation and Secondary Assay for Modulators of Hemoglobin Beta Chain Splicing at IVS2 654 locus (AID 910);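 note: per-well total GFP intensity by laser scanning cytometry after 2-day treatment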
# Outline: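 HeLa cells stably carrying EGFP interrupted by mutant beta-globin IVS2-654 intron (CMV-driven) were treated with compound for 2 days at 37C; corrected splicing was scored as total peak GFP intensity per well (488 nm excitation, 500-520 nm emission).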
# [3] = Confirmation and Secondary Assay for Modulators of Hemoglobin Beta Chain Splicing at IVS2 705 locus (AID 930);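 note: HeLa cells stably expressing the EGFP-705 splicing reporter; GFP fluorescence per well restored by corrected splicing of the IVS2-705 intron in EGFP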
# Outline: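 HeLa EGFP-705 reporter; 500 cells/well, o/n 37C 5% CO2; cpd 2 d; 488 ex/500-520 em laser scan; total peak GFP intensity/well. Ref: 500 nM […] antisense PNA.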
# [4] = qHTS Assay for Lipid Storage Modulators (AID 1519; calls by dose curve); conditions: Drosophila S3 cells, BODIPY lipid droplet/cell ratio, laser cytometry, cells loaded with oleic acid; for activity change, negative = inhibition: at 57.5 µM (top of the series)
# Outline: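 Cells seeded at 5,000 per well were treated with compounds over a concentration series and loaded with oleic acid (400 uM, as added). Lipid droplet fluorescence (488 nm excitation, 500-530 nm channel) was read by laser-scanning cytometry and normalized to 20 uM Triacsin C.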
# [5] = target: Ubiquitin carboxyl-terminal hydrolase 1 (Homo sapiens) (UniProt O94782); assay: Inhibitors of USP1/UAF1: Pilot qHTS (AID 504865);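 note: rhodamine fluorescence freed from ubiquitin-rhodamine substrate followed over time; top concentration of the series differs between compounds; nearly all actives have a fitted effect of over 35% in size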
# Outline: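 Enzyme-free wells gave the negative control, while test wells held 1nM USP1/UAF1 preincubated with compound for 15 min at room temperature. Ub-Rho at 150nM final started the reaction, and fluorescence at 480/540 nm was recorded kinetically.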
# [6] = target: Cytochrome P450 3A4 (Homo sapiens) (UniProt P08684); assay: qHTS Assay for Activators of Cytochrome P450 3A4 (AID 885); note: nearly all actives have a fitted effect of over 65% in size
# Outline: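 Steps: enzyme/substrate mix dispensed; compound added, 10 min RT; NADPH regeneration solution added, 60 min RT; luciferin detection buffer stops reaction; 20 min later luminescence measured.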
# [7] = measured here: cell count channel max response
# [8] = measured here: lipid channel max response
# Cytochrome P450 3A4 (Homo sapiens), sequence (P08684 whole entry, looked up): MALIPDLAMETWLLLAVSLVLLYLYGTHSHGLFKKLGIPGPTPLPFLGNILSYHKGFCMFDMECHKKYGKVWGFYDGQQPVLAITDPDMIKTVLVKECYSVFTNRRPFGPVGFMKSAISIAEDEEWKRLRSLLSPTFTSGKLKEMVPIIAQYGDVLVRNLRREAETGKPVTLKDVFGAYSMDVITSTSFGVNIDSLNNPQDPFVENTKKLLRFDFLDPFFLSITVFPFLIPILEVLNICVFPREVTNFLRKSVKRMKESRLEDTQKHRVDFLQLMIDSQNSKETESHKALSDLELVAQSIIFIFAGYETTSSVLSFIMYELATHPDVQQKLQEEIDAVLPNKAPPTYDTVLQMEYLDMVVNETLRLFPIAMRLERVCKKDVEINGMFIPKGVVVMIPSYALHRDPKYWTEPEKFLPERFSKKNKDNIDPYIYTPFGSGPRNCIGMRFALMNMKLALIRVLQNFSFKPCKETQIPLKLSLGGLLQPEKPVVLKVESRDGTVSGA
# Ubiquitin carboxyl-terminal hydrolase 1 (Homo sapiens), sequence (O94782 whole entry, looked up): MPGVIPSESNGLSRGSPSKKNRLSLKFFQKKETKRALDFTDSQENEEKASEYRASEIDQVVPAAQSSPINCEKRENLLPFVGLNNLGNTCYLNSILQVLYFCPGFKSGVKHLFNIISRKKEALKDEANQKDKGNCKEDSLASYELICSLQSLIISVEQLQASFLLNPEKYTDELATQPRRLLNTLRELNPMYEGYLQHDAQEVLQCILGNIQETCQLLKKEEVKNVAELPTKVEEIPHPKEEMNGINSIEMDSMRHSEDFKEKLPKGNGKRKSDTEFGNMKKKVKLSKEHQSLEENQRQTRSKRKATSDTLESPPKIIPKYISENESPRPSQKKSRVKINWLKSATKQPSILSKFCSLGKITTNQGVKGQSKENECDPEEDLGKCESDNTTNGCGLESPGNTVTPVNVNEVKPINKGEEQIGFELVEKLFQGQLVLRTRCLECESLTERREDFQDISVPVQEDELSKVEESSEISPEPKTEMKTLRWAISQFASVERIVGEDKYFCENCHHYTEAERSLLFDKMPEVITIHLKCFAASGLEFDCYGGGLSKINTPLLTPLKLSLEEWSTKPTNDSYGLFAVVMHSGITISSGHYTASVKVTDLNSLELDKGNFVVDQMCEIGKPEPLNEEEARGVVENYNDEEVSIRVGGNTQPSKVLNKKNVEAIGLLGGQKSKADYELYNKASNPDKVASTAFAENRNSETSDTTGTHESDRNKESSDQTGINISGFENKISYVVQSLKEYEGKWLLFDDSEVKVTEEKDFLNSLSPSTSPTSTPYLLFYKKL
Compound,Potency [1],Potency [2],Potency [3],"activity change, negative = inhibition [4]","max response [4, 7] [%]","max response [4, 8] [%]",Potency [5],Potency [6]
OCc1ccccc1O[C@H]1OC(CO)C(O)C(O)C1O (some centres undefined),inactive,inactive,inactive,3.66% (inactive),2.55,8.97,inactive,
Nc1nc2ncc(=O)[nH]c2c(=O)[nH]1,inactive,inactive,inactive,4.1% (inactive),2.7,6.73,inactive,
CC(C)/C(O)=C1/C(=O)OC(c2ccoc2)[C@@]2(C)C(O)C(O)[C@@]34OC5(C)OC67CC(C)(C(O)[C@@]6(O)C(O)[C@@]3(O5)C12)C(CC(=O)O)[C@@]74C (some centres undefined),12.6 µM (active),inactive,inactive,0.873% (inactive),-1.97,0.302,inactive,
OC1C2COC(O2)[C@H](O)C1O (some centres undefined),inactive,inactive,inactive,7.67% (inactive),12.6,22.2,inactive,
CC1CC[C@@]2(OC1)OC1CC3C4CC[C@H]5CC(O)CC[C@@]5(C)C4CC[C@]3(C)C1C2C (some centres undefined),inactive,inactive,inactive,2.03% (inactive),27.2,29.7,inactive,
Cn1nnnc1SCC1=C(C(=O)O)N2C(=O)C(NC(=O)C(OC=O)c3ccccc3)C2SC1 (centres undefined),inactive,inactive,inactive,4.18% (inactive),15,24.5,inactive,
O=c1ccn(C2OC(COP(=O)(O)OP(=O)(O)OP(=O)(O)O)C(O)C2O)c(=O)[nH]1 (centres undefined),inactive,inactive,inactive,6.49% (inactive),21.5,29.6,inactive,
COc1ccc(/C=C/c2cc(O)cc(O[C@H]3OC(CO)C(O)C(O)C3O)c2)cc1 (some centres undefined),inactive,inactive,inactive,8.33% (inactive),12.8,23,inactive,
COc1cc(NS(C)(=O)=O)ccc1Cc1c2ccccc2nc2ccccc12,inactive,inactive,inactive,4.8% (inactive),13,21.3,inactive,
CCC(C(N)=O)c1ccccc1 (centres undefined),inactive,inactive,inactive,9.01% (inactive),9.46,21.9,inactive,
CC1(C)C=Cc2cc3ccc(=O)oc3cc2O1,inactive,inactive,inactive,11.6% (inactive),-4.2,7.43,inactive,
Nc1ncnc2c1ncn2C1OC(COP(=O)(O)O)C(O)C1O (centres undefined),inactive,inactive,inactive,5.46% (inactive),29.6,41.9,inactive,
C=C(C)C1COc2cc3oc(=O)ccc3cc2O1 (centres undefined),inactive,inactive,inactive,14.3% (inactive),12.5,28.8,inactive,
CCC(CCC(C)C1CCC2C3CCC4CC(O)CC[C@@]4(C)C3CC[C@@]12C)C(C)C (some centres undefined),inactive,inactive,inactive,7.69% (inactive),1.31,10.4,inactive,
CC1CCC(C(C)(C)O)CC2=C1CCC2C (centres undefined),inactive,inactive,inactive,7.53% (inactive),9.89,15.9,inactive,
CCC1OC(=O)C(C)[C@@H](O[C@H]2C[C@@](C)(OC)C(O)C(C)O2)C(C)[C@@H](O[C@@H]2OC(C)CC(N(C)C)C2O)[C@](C)(O)CC(C)/C(=N\OCOCCOC)[C@H](C)C(O)[C@]1(C)O (some centres undefined),inactive,inactive,inactive,7.24% (inactive),27.8,41,inactive,
Nc1nc2[nH]c(=O)[nH]c2c(=O)[nH]1,inactive,inactive,inactive,-0.21% (inactive),10.7,11.7,inactive,
NC(N)=NCCCC(NC(=O)C(N)Cc1ccc(O)cc1)C(=O)O (centres undefined),inactive,inactive,inactive,5.19% (inactive),20.9,29,inactive,
Nc1nc(O)c2ncn([C@H]3CC[C@@H](CO)O3)c2n1,inactive,inactive,inactive,7.72% (inactive),-2.43,2.95,inactive,
CC1(O)CC2C(CC1O)C2(C)C (centres undefined),inactive,inactive,inactive,2.85% (inactive),-5.99,-2.1,inactive,
CC(=O)Oc1ccc2c(c1OC(C)=O)OCC1(O)Cc3c(cc(OC(C)=O)c(OC(C)=O)c3OC(C)=O)C21 (centres undefined),inactive,inactive,inactive,0.943% (inactive),9.82,11.3,inactive,
COc1ccc(-c2cc(=O)c3c(O)c(OC)c(OC)c(OC)c3o2)cc1,inactive,inactive,inactive,5.49% (inactive),14.3,20.3,inactive,
COc1ccc(C(=O)c2ccc(O)cc2)c(O)c1O,,inactive,inactive,4.3% (inactive),2.91,8.25,inactive,inactive
CC1(C)CC23C(=O)CCC(O)C2(C)CCC13 (centres undefined),,inactive,inactive,0.112% (inactive),8.4,10.8,inactive,inactive
C=C1CCC2C(CC2(C)C)C(=C)CC/C1=N/O (centres undefined),,inactive,,4.06% (inactive),4.09,9.2,inactive,inactive
